HP1b binding inh: HP1-beta chromodomain-methylated histone interaction inhibition; Potency, µM (series often up to 114 µM), for inactives: at the highest dose activity change, negative = inhibition, usual class: inhibitors; AlphaScreen HP1-beta / biotin-H3K9me3 peptide binding; 390,000 compounds, 0.56% hits; AID 540317; also: nearly all actives have a fitted effect of over 70% in size
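AlphaScreen: HP1-beta (50 nM) preformed 30 min with biotin-H3(1-18)K9me3 peptide (50 nM) in PBS pH 7.4, 0.01% Tween-20. Compound added for 30 min at RT, then streptavidin donor/nickel chelate acceptor beads (10 ug/mL) for 30 min.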
G9a block: G9a (human) methyltransferase inhibition; Q96KQ7; G9a H3K9 monomethylation, AlphaScreen, 2 h; Potency, µM (doses to about 102 µM), without a hit: at the highest dose activity, negative = inhibition, actives largely listed as inhibitors; 350,000 compounds, 8.8% hits; AID 504332; also: % is scaled to controls: 0 for no effect and ±100 for the full control effect; nearly all actives have a fitted effect of over 75% in size
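Compounds were preincubated with 20 nM G9a for 15 min, after which biotinylated H3K9 peptide (500 nM) and SAM (20 uM) started a 2 h room-temperature reaction. Monomethylated product was quantified by antibody-based AlphaScreen chemiluminescence.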
JMJD2A Tudor: inhibitors of human JMJD2A Tudor domain | O75164 | AlphaScreen JMJD2A-Tudor / H3K4me3 peptide binding | Potency, µM (titrated, usually from 114 µM), for inactives: at the top dose activity change, negative = inhibition, most hits filed as inhibitors | 390,000 compounds, 4.4% hits | AID 504339; also: % is scaled to controls: 0 for no effect and ±100 for the full control effect; nearly all actives have a fitted effect of over 50% in size
ALOX12 inh: inhibitors of human 12S-lipoxygenase ALOX12; P18054; purified 12hLO, xylenol orange hydroperoxide absorbance; 580,000 compounds, 1.1% hits; Potency, µM (doses to about 108 µM), for inactives: top-dose activity change, negative = inhibition, actives largely listed as inhibitors; also: % is scaled to controls: 0 for no effect and ±100 for the full control effect
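Hydroperoxide product was detected by ferrous iron/xylenol orange as the 573 to 405 nm absorbance ratio. Arachidonic acid at 40 uM (final) was turned over for 30 min at room temperature by 150 nM human 12hLO, pH 7.0 Hepes buffer, after 15 min compound preincubation.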
BAZ2B inh: inhibitors of human BAZ2B bromodomain; AID 504333; Potency, µM (top dose mostly 114 µM), inactives show top-dose activity change, negative = inhibition, hits mostly inhibitors; 360,000 compounds, 4.4% hits; AlphaScreen BAZ2B-H3K14Ac peptide displacement; also: % is scaled to controls: 0 for no effect and ±100 for the full control effect; nearly all actives have a fitted effect of over 60% in size
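Protein-peptide AlphaScreen: BAZ2B 50 nM, b-H3K14Ac 50 nM, 1x PBS pH 7.4 + 0.01% Tween-20. Preincubation 30 min RT; cpd 30 min RT (top 110 uM); beads 20 min RT, light-protected.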
Sfp inh: inhibitors of Bacillus subtilis Sfp phosphopantetheinyl transferase; Q9F4F7; Biochemical Sfp PPTase activity, qHTS; Potency, µM, for inactives: largest response in the series, negative = inhibition, usual class: inhibitors; 310,000 compounds, 3.5% hits; AID 1490;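 also: the enzyme is Sfp with the accession as filed and its product quenches rhodamine fluorescence; 0% = enzyme reaction without inhibitor and -100% = no enzyme wells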
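After 15 min at room temperature with compound, 15 nM Sfp received 5 uM rhodamine-CoA plus 12.5 uM BHQ-2-ybbR (50 mM Hepes pH 7.6, 10 mM MgCl2). Rate came from the fluorescence difference over 30 min, ex 525/em 598 nm.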
Numbers without * were called inactive; ? = inconclusive; nt = not tested or not shown; ! = a repeat was not active; [ ] = another dose, or the depositor's remark. This is a sample that favours compounds with a hit; in the whole collection about 8.7% have one here. Calls follow the shape of the dose curve; as a rule, active = well fitted curve in the direction sought with a large enough effect; inconclusive = small, poorly fitted or top-dose-only effect, or another doubt; inactive = no such curve, though single readings can be large; an effect the other way counts as inactive or inconclusive. Potency is read from the fitted curve at half-maximal effect.

SMILES | HP1b binding inh | G9a block | JMJD2A Tudor | ALOX12 inh | BAZ2B inh | Sfp inh
N#Cc1ccc(Oc2ccc(-c3ccccc3)cc2)cc1 | nt | nt | nt | -7% | nt | nt
Oc1ccc(/C=N/N=C/c2ccc(O)c(O)c2)cc1O | -27% | 35µM* | 7.9µM* | 1.1µM* | 10µM* | -16%
Cc1ccc(CN2CCN(/N=C/c3cc(Br)ccc3F)CC2)cc1 | -1% | 56µM* | ? | 8% | 50µM* | 5%
CCOC(=O)C1=C(C)N(c2ccccc2)C(=O)/C1=C\c1ccco1 | -44% | 40µM* | ? | ? | -7% | 56µM*
O=C(CSc1ccc(Cl)cc1)NC(=O)NCc1ccco1 | 39% | -33% | -1% | 2% | ? | -11%
Cc1nc2nc(SCC(=O)N3CCOCC3)nn2c(C)c1Cc1c(F)cccc1Cl | 27% | 22µM* | -15% | 1% | 1% | ?
CC1(C)NC(=O)N(CC(=O)N[C@H](Cc2ccccn2)C2CC(O)C2)C1=O (some centres not stated) | nt | nt | nt | 8% | nt | nt
c1cc2c3c(cccc3c1)C(N1CCCCCC1)=N2 | 27% | ? | -11%[57.1 µM] | ? | -15% | -18%
O=C(CSC1=NCCS1)NCc1ccco1 | -12% | 12%[12.7 µM] | 18µM* | 0% | 6% | 13%
CC1C/C(=N/NC(=O)c2ccccc2)CC(C)(C)C1 (configuration not stated) | nt | nt | nt | 9% | nt | nt
COCc1cc(C)nc(OCC(=O)N/N=C/c2ccccc2O)c1C#N | 34% | 47% | -15% | 3% | 79µM* | 23%
COc1cccc(-c2nnc(SCC(=O)NC3CCCCC3)o2)c1 | -13% | 8.9µM* | -15% | ? | -6% | nt
Fc1ccccc1Sc1ccccc1CNC1=NCCN1 | ? | 7.1µM* | ? | ? | -10% | -12%
CCCCNC(=O)c1cc2cc(OC)ccc2[nH]1 | 37% | -13% | -19% | 1% | -3% | 1%
COCC(=O)NC1CCC12CCN(C(=O)CC1CCCC1)CC2 (configuration not stated) | nt | nt | nt | 57% | nt | nt
CCN(CC)c1ccc(NC(=O)c2ccccc2F)cc1 | -14% | ? | ? | ? | 45µM* | -16%
CCN(CC)S(=O)(=O)c1ccc(N2CCCC2)c(NS(=O)(=O)c2ccccc2)c1 | 33% | 3%[59 µM] | -25% | ? | 10% | -9%
CCN(Cc1ccccc1)c1ccc(/C=N/NS(=O)(=O)c2cccc([N+](=O)[O-])c2)cc1 | ? | 10µM* | ? | ? | ? | ?
Cc1ccc(Cl)cc1Nc1nc(-c2sc(NC(=O)c3cccc(Cl)c3)nc2C)cs1 | nt | 32µM* | nt | nt | ? | -1%
CC(C)CC(=O)NCCC1=CCCCC1 | nt | nt | nt | 8% | nt | nt
CNc1snc(C)c1C(=O)N(C)CCOc1ccc(F)cc1 | nt | nt | nt | 0% | nt | nt
COc1cccc(-c2nc(N3CCC(C)CC3)c3ccccc3n2)c1O | -44% | 35µM* | 56µM* | ? | ? | ?
Cc1c(C(=O)NCCN2CCOCC2)oc2ccc(Br)cc12 | ? | 18%[0.501 µM] | -10% | 3% | 50µM* | nt
Oc1c(C=NCc2ccncc2)sc2ccccc12 | -22% | ? | -19%[11.4 µM] | -10% | ? | 28µM*
O=C(NCc1ccco1)[C@@H]1Cc2nc[nH]c2CN1Cc1ccc(C(F)(F)F)cc1 | nt | nt | nt | 60%[176 µM] | nt | nt
SMILES | HP1b binding inh | G9a block | JMJD2A Tudor | ALOX12 inh | BAZ2B inh | Sfp inh
CCOc1cc(/C=N/Nc2nc(-c3cccc(S(=O)(=O)N4CCCC4)c3)cs2)ccc1O | -7% | 35µM* | ? | -14% | ? | ?
CNC(=S)N/N=C/c1cc(C)n(-c2ccc(Cl)c(Cl)c2)c1C | ? | 45µM* | ? | ? | 35µM* | -8%
O=C(Nc1ccc(Br)c2ccccc12)c1ccc2ccccc2c1O | ? | 28µM* | ? | -14% | 28µM* | -3%
COCCN1CN=C(Nc2nc(C)c3ccccc3n2)NC1 | nt | nt | nt | -3% | nt | nt
CC(C)C(=O)Nc1nc(-c2ccc3c(c2)CCN3C(=O)C2CC2)cs1 | 6% | ? | 0% | -9% | -16% | 8%
COc1ccc([N+](=O)[O-])cc1/C=N/Nc1nn[nH]n1 | 16% | 45µM* | -6% | -8% | ? | -12%
CN(C)c1ccc(N=Nc2nccs2)cc1 | nt | nt | nt | 90% | nt | nt
COc1cc(CNC(=O)CCC2CCN(S(=O)(=O)c3ccccc3)CC2)cc(OC)c1 | nt | nt | nt | -14% | nt | nt
O=C1C(=O)N(CCN2CCOCC2)C(c2cccc(F)c2)/C1=C(\O)c1ccc(Br)cc1 (configuration not stated) | nt | nt | nt | -4% | nt | nt
O=C(CCc1nc(-c2cccs2)no1)Nc1ccccc1N1CCOCC1 | nt | nt | nt | -7% | nt | nt
CC(=O)c1ccc(O)c(C)c1 | nt | nt | nt | 4% | nt | nt
O=[N+]([O-])c1cccnc1N1CCC(c2cc(-c3cccc(C(F)(F)F)c3)n[nH]2)CC1 | ? | ? | -15%[11.4 µM] | -29% | 35µM* | 15%
COC(=O)c1[nH]ncc1CN1CCCC2(C1)CN(C)C(=O)O2 (configuration not stated) | nt | nt | nt | 25% | nt | nt
CC(=O)Nc1cccc(C(=O)OCC(=O)c2ccc(S(=O)(=O)N3CCCCC3)cc2)c1 | 62% | -32% | -16% | 16% | -4% | nt
Cc1ccc(S(=O)(=O)NC2CC2)cc1C(=O)N1CCN(c2ccccc2O)CC1 | nt | nt | nt | -22% | nt | nt
CCCOc1cc(C)c(Cl)cc1S(=O)(=O)N1CCCCC1C (configuration not stated) | nt | nt | nt | 31% | nt | nt
CCCCC(CC(O)COCCC)c1n[nH]c(=S)n1-c1ccccc1 (configuration not stated) | 40% | 15%[0.501 µM] | 16µM* | -29% | -1% | ?
Cc1ccc(S(=O)(=O)N/N=C/c2ccc(O)c(O)c2)cc1[N+](=O)[O-] | -18% | 35µM* | ? | 50µM* | -35% | ?
COc1cccc(N=Nc2c(C)[nH]n(-c3ccccc3)c2=O)c1 | ? | 7.9µM* | ? | -6% | 6.3µM* | -17%
CC(C)N(C(=O)Cn1c(C2CC(=O)N(Cc3ccc(F)cc3)C2)nc2ccccc21)c1ccccc1 (configuration not stated) | nt | nt | nt | 16% | nt | nt
COc1ccccc1N1CCN(C(=O)c2noc(C)c2[N+](=O)[O-])CC1 | 17% | 56µM* | -21% | -8% | -34% | 1%

High-throughput results (PubChem)
